# From article PMC11062922 (Nature Chemical Biology, 2023)
# Columns and labels:
# [1] = system: BCR; conditions: read-out: apparent Kd; compound concentrations:100 nM and 1000 nM (sheet 'Lestaurtinib' of Supplementary Table 1),run:Lestaurtinib_02487_R1,Plate:MR012; n = 1
# [2] = system: BUB1; conditions: read-out: apparent Kd; compound concentrations:100 nM and 1000 nM (sheet 'Lestaurtinib' of Supplementary Table 1),run:Lestaurtinib_02487_R1,Plate:MR012; n = 1
# [3] = system: CSK; conditions: read-out: apparent Kd; compound concentrations:100 nM and 1000 nM (sheet 'Lestaurtinib' of Supplementary Table 1),run:Lestaurtinib_02487_R1,Plate:MR012; n = 1
# [4] = system: CSNK2A2; conditions: read-out: apparent Kd; compound concentrations:100 nM and 1000 nM (sheet 'Lestaurtinib' of Supplementary Table 1),run:Lestaurtinib_02487_R1,Plate:MR012; n = 1
# [5] = system: T1, DJA1; conditions: read-out: apparent Kd; compound concentrations:100 nM and 1000 nM (sheet 'Lestaurtinib' of Supplementary Table 1),run:Lestaurtinib_02482_R2,Plate:MR011; n = 1
# T1 construct: gene DNAJA1
# [6] = system: EPHA1; conditions: read-out: apparent Kd; compound concentrations:100 nM and 1000 nM (sheet 'Lestaurtinib' of Supplementary Table 1),run:Lestaurtinib_02487_R1,Plate:MR012; n = 1
# [7] = system: EPHA2; conditions: read-out: apparent Kd; compound concentrations:100 nM and 1000 nM (sheet 'Lestaurtinib' of Supplementary Table 1),run:Lestaurtinib_02487_R1,Plate:MR012; n = 1
# [8] = system: PIK3CG; conditions: read-out: apparent Kd; compound concentrations:100 nM and 1000 nM (sheet 'Lestaurtinib' of Supplementary Table 1),run:Lestaurtinib_02487_R1,Plate:MR012; n = 1
# [9] = system: PIM1; conditions: read-out: apparent Kd; compound concentrations:100 nM and 1000 nM (sheet 'Lestaurtinib' of Supplementary Table 1),run:Lestaurtinib_02487_R1,Plate:MR012; n = 1
# [10] = system: PIP4K2C; conditions: read-out: apparent Kd; compound concentrations:100 nM and 1000 nM (sheet 'Lestaurtinib' of Supplementary Table 1),run:Lestaurtinib_02487_R1,Plate:MR012; n = 1
# [11] = system: PKN3; conditions: read-out: apparent Kd; compound concentrations:100 nM and 1000 nM (sheet 'Lestaurtinib' of Supplementary Table 1),run:Lestaurtinib_02487_R1,Plate:MR012; n = 1
# [12] = system: PRKCQ; conditions: read-out: apparent Kd; compound concentrations:100 nM and 1000 nM (sheet 'Lestaurtinib' of Supplementary Table 1),run:Lestaurtinib_02487_R1,Plate:MR012; n = 1
# [13] = system: PTK2; conditions: read-out: apparent Kd; compound concentrations:100 nM and 1000 nM (sheet 'Lestaurtinib' of Supplementary Table 1),run:Lestaurtinib_02487_R1,Plate:MR012; n = 1
# [14] = system: PTK6; conditions: read-out: apparent Kd; compound concentrations:100 nM and 1000 nM (sheet 'Lestaurtinib' of Supplementary Table 1),run:Lestaurtinib_02487_R1,Plate:MR012; n = 1
# [15] = system: RIPK2; conditions: read-out: apparent Kd; compound concentrations:100 nM and 1000 nM (sheet 'Lestaurtinib' of Supplementary Table 1),run:Lestaurtinib_02487_R1,Plate:MR012; n = 1
# [16] = system: RPS6KA1; conditions: read-out: apparent Kd; compound concentrations:100 nM and 1000 nM (sheet 'Lestaurtinib' of Supplementary Table 1),run:Lestaurtinib_02487_R1,Plate:MR012; n = 1
# [17] = system: SRC; conditions: read-out: apparent Kd; compound concentrations:100 nM and 1000 nM (sheet 'Lestaurtinib' of Supplementary Table 1),run:Lestaurtinib_02487_R1,Plate:MR012; n = 1
# [18] = system: TAOK1; conditions: read-out: apparent Kd; compound concentrations:100 nM and 1000 nM (sheet 'Lestaurtinib' of Supplementary Table 1),run:Lestaurtinib_02487_R1,Plate:MR012; n = 1
# [19] = system: TEC; conditions: read-out: apparent Kd; compound concentrations:100 nM and 1000 nM (sheet 'Lestaurtinib' of Supplementary Table 1),run:Lestaurtinib_02487_R1,Plate:MR012; n = 1
# [20] = system: ULK1; conditions: read-out: apparent Kd; compound concentrations:100 nM and 1000 nM (sheet 'Lestaurtinib' of Supplementary Table 1),run:Lestaurtinib_02487_R1,Plate:MR012; n = 1
substance,measurement,setting,value
Lestaurtinib,potency estimated from few doses,[1],314 nM
same,potency estimated from few doses,[2],854 nM
same,potency estimated from few doses,[3],526 nM
same,potency estimated from few doses,[4],415 nM
same,potency estimated from few doses,[5],1330 nM
same,potency estimated from few doses,[6],297 nM
same,potency estimated from few doses,[7],428 nM
same,potency estimated from few doses,[8],1570 nM
same,potency estimated from few doses,[9],860 nM
same,potency estimated from few doses,[10],86.5 nM
same,potency estimated from few doses,[11],755 nM
same,potency estimated from few doses,[12],2170 nM
same,potency estimated from few doses,[13],345 nM
same,potency estimated from few doses,[14],533 nM
same,potency estimated from few doses,[15],810 nM
same,potency estimated from few doses,[16],1820 nM
same,potency estimated from few doses,[17],618 nM
same,potency estimated from few doses,[18],1530 nM
same,potency estimated from few doses,[19],895 nM
same,potency estimated from few doses,[20],549 nM
